DT40 TDP1 no CPT = qHTS for Inhibitors of human tyrosyl-DNA phosphodiesterase 1 (TDP1): qHTS in cells in absence of CPT; AID 686978, 2013; hit rate 15% among 420,000; DT40 Tdp1-/- hTDP1 cells, no CPT, ATP luminescence, 48 h; Potency, µM (titrated, usually from 46.2 µM), without a hit: at the top dose activity change, negative = growth inhibition, hits mostly inhibitors; note: % is set by controls: 0 for no effect and ±100 for the full control effect; nearly all actives have a fitted effect of over 55% in size
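Luminescent ATP content (CellTiter-Glo) served as the growth readout. Knockout chicken DT40 cells expressing human TDP1 were exposed to compounds without camptothecin for a minimum 48 hr at 37 °C.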
DT40 TDP1 CPT = growth inhibition of DT40 Tdp1-/-;hTDP1 cells with camptothecin (screen for TDP1 inhibitors); chicken DT40 Tdp1-/-;hTDP1 cells + 20 nM CPT, ATP luminescence, 48 h; Potency, µM (doses to about 46.2 µM), without a hit: at the top dose activity change, negative = growth inhibition, hits mostly inhibitors; hit rate 12% among 420,000; AID 686979; note: % is set by controls: 0 for no effect and ±100 for the full control effect; nearly all actives have a fitted effect of over 55% in size
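Chicken DT40 Tdp1-/- cells complemented with human TDP1, 400 cells/well, exposed to compounds plus 20 nM camptothecin for at least 48 h at 37 C; viability read as ATP content by CellTiter-Glo luminescence.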
ClpP mod = qHTS Assay for Activators of ClpP; hit rate 1.9% among 340,000; purified B. subtilis ClpP, FRET peptide cleavage, 20 min; AID 651965, 2013; Potency, µM (series often up to 57.5 µM), inactives show at the top dose activity change, negative = active; active = well fitted falling curve with a large enough effect; inconclusive = small, poorly fitted or top-dose-only effect; inactive = no such curve, though single readings can be large or run the other way; note: the source files actives as falling curves though it sought activators and does not explain the sign; nearly all actives have a fitted effect of over 65% in size
Target sequence (P80244 whole entry, looked up): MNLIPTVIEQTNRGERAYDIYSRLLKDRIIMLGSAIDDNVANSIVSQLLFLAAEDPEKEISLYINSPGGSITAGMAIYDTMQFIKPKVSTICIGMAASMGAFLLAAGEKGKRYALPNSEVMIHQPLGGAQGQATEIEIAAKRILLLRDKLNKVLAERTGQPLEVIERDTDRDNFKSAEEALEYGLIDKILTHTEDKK
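ClpP 10 microg/mL final, pH 8 Tris/KCl buffer with BSA, glycerol, Tween-20; compound pinned in; FRET-FV substrate; RT 20 min; Ex320/Em430; ΔFRET vs ADEP 5.8 microM, DMSO, no enzyme.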
TDP1 inh = TDP1 (human) enzyme inhibition; hit rate 0.28% among 350,000; recombinant TDP1, AlphaScreen DNA substrate cleavage; Potency, µM (highest dose often 130 µM), without a hit: at the top dose activity change, negative = inhibition, actives largely listed as inhibitors; Q9NUW8; note: % is set by controls: 0 for no effect and ±100 for the full control effect; nearly all actives have a fitted effect of over 40% in size
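Tdp1 1 nM final; 15 min RT w/ cpd; substrate 15 nM, 5 min; beads 10 ug/ml, 10 min; AlphaScreen read. Neg ctrl: no enzyme.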
Starred values were filed as active, the others as inactive; ? = inconclusive; / = not tested or not shown; [ ] = dose if it differs, or a comment. In the library only some 17% were active in any assay of this set; here they are far more common. Unless noted, calls come from the whole dose curve; as a rule, active = well fitted curve in the direction sought with a large enough effect; inconclusive = small, poorly fitted or top-dose-only effect, or another doubt; inactive = no such curve, though single readings can be large; an effect the other way counts as inactive or inconclusive. Potency is the fitted concentration of half-maximal effect.

SMILES	DT40 TDP1 no CPT	DT40 TDP1 CPT	ClpP mod	TDP1 inh
Cc1nn(-c2cc(N3CCNCC3)ccc2[N+](=O)[O-])c(=O)c2ccccc12	0%	-10%	0%	-5%
O=C(NCc1ccc(Cl)cc1)c1ccc(OCC2CCCO2)cc1 (stereo not drawn)	-10%	4%	-1%	-3%
CCN1C(C)=C(C(=O)OC(C)C)C(c2ccccc2Cl)C(C(=O)O)=C1C(=O)O (stereo not drawn)	/	/	/	10%
Cc1ccc(S(=O)(=O)CCC(=O)Nc2ccc(F)cc2)cc1	4%	-1%	/	-10%
COc1ccc2[nH]c(=O)c(CN(Cc3cccs3)S(=O)(=O)c3cccc4nsnc34)cc2c1	10µM*	-112%	-5%	6%
N=C(N)SCCc1cnc[nH]1	-4%	-7%	-2%	13%[56.1 µM]
CCN(CC)C(=O)c1[nH]cnc1C(=O)NCCCCCNC(=O)OC(C)(C)C	-3%	-2%	-3%	0%
CN1CCc2nc(SCc3ccc(C(C)(C)C)cc3)c(C#N)cc2C1	?	23µM*	-11%	7%
O=C(CNC(=S)N(Cc1ccccc1)Cc1cccs1)NCc1ccc(F)cc1	?	-30%	/	-1%
CCOC(=O)c1ccc(-c2ccc(/C=N/NC(=O)c3cncc(Br)c3)o2)cc1	23µM*	?	0%	/
COc1ccccc1Nc1c2c(nc3ccc(NC(=O)c4cccc(F)c4)cc13)CCCC2	2.6µM*	5.8µM*	-18%	9%
CC(=O)/C=C\c1ccccc1OC(=O)c1cc2ccccc2oc1=O	-4%	0%	15%	0%
Cn1c(=O)c2c(nc(CN3CCN(c4ccccc4F)CC3)n2Cc2ccc(F)cc2)n(C)c1=O	10µM*	10µM*	-1%	7%
CCCCn1c(-c2cccs2)nc2nc3ccccc3nc21	23µM*	?	?	-8%
Cc1ccc(C)c(N2CCN(C(=O)c3cc(S(=O)(=O)N4CCOCC4)ccc3F)CC2)c1	13µM*	15µM*	1%	0%
COc1cccc(/C=C/C(=O)c2ccc(C)c([N+](=O)[O-])c2)c1	21µM*	?	2%	-3%
C[C@@H]1CCC[C@H](C)N1Cc1nc(Cc2ccccc2Cl)no1	?	15µM*	/	3%
CSCCC(NC(=O)c1occc1C)C(=O)O (stereo not drawn)	-1%	6%	25µM*	3%
CCOc1cc(N2CCOCC2)c(OCC)cc1NC(=O)c1ccc(OC)cc1	7.3µM*	6.5µM*	/	3%
COc1ccc(CN2CCOCCOCCN(Cc3ccc(OC)cc3)CCOCCOCC2)cc1	29µM*	?	0%	0%
COc1ccc(NS(=O)(=O)c2cccc(NC(=O)C34CCC(CC3)C4)c2)cc1	21µM*	?	/	-1%
Cc1c2c(nc3c(C(=O)NC4CC4)cnn13)CCCC2	-25%	-2%	-4%	1%
CC(C)c1onc(C(=O)NC2CCCCC2)c1[N+](=O)[O-]	21µM*	21µM*	/	1%
COP(=O)(OC)c1ccc(NCc2cc(O)ccc2O)cc1	4.1µM*	4.6µM*	0%	/
COc1ccc(C)cc1S(=O)(=O)Nc1cccc(-c2cn3cccnc3n2)c1	?	6%	/	4%
Cc1nn(Cc2ccccc2)c(C)c1NC(=O)c1noc2c1CCc1ccccc1-2	?	?	-1%	5%
CCN(C(=O)CCc1nc(-c2ccc(C)cc2)no1)c1cccc(Cl)c1	?	21µM*	0%	-9%[12.3 µM]
COc1cccc(NS(=O)(=O)c2ccc3[nH]cc(C(=O)NC(C)c4ccccc4)c(=O)c3c2)c1 (stereo not drawn)	-24%	?	-14%	/
O=C(Nc1ccc(F)c(Cl)c1)C1Cc2c(-c3ccc4c(c3)OCO4)ccnc2O1 (stereo not drawn)	?	?	5%	/

Source: PubChem
